Consider eight compounds from PubChem BioAssay (NCI).

SMILES strings stand for the structures. The panel holds about 79,000 compounds, 15% with a hit somewhere; the sample as a whole holds those more often. A number with no mark means an inactive call. Activity calls are given as the source filed them. Cut-off read from the data, not from the text of the source: active = growth inhibition above about 70%; inactive = the rest.

The nature of the assay: NCI Yeast Anticancer Drug Screen. Data for the CLN2oe strain (AID 163).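 Note: 0% = growth of vehicle-only control cultures.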 The conditions noted are these: S. cerevisiae CLN2oe strain, active compounds read high. The method, then:
Growth inhibition of yeast strains with defined genetic alterations is measured as a screen for potential anti-cancer activity. Selected strains with alterations in DNA damage repair or cell cycle control were exposed to compounds and growth inhibition was measured relative to vehicle treated controls. The strain used in this assay is CLN2oe

`Cc1cc(O)c2c(c1)C(=O)C=C(Br)C2=O`: the growth inhibition by setting is: (at 1.2 µM) 7%; (at 3.7 µM) 16%; (at 11.0 µM) 40%; (at 33.0 µM) 99% (active); (at 100.0 µM) 97% (active).
With `O=C1C=CC(=O)N1c1ccc(N2C(=O)C=CC2=O)cc1`, the growth inhibition runs as follows: (at 1.2 µM) 35%; (at 3.7 µM) 59%; (at 11.0 µM) 99% (active); (at 33.0 µM) 99% (active); (at 100.0 µM) 99% (active).
As to `COC(=O)/C=C1/OC(c2ccc(Br)cc2)=C(Br)C1=O`, the growth inhibition (at 1.2 µM) is 8%; the growth inhibition (at 3.7 µM) is 10%; the growth inhibition (at 11.0 µM) was 10%; the growth inhibition (at 33.0 µM) is 26%; the growth inhibition (at 100.0 µM) was 59%.
Regarding `Cc1ccc(S(=O)(=O)N(C)c2ccc(Cl)cc2C2=NCCc3ccccc32)cc1`, the growth inhibition (at 1.2 µM) was 15%; the growth inhibition (at 3.7 µM) was 2%; the growth inhibition (at 11.0 µM) is 18%; the growth inhibition (at 33.0 µM) is 9%; the growth inhibition (at 100.0 µM) is 96% (active).
Turning to `S=c1nc(Cl)cc2[nH]c(Cl)cn12`, the growth inhibition is 1% (at 1.2 µM); -1% (at 3.7 µM); 3% (at 11.0 µM); 3% (at 33.0 µM); 60% (at 100.0 µM).
Consider `O=C(/C=C/c1cccc2ccccc12)c1ccc(Cl)cc1`, for which the growth inhibition runs as follows: (at 1.2 µM) 5%; (at 3.7 µM) 4%; (at 11.0 µM) -27%; (at 33.0 µM) -35%; (at 100.0 µM) -43%.
As for `Cn1c2nc3ccccc3c-2nc2ccccc21`, the growth inhibition is, setting by setting: (at 1.2 µM) 19%; (at 3.7 µM) 46%; (at 11.0 µM) 91% (active); (at 33.0 µM) 97% (active); (at 100.0 µM) 97% (active).
Take `CC[C@@]1(OC(=O)CN(C)C)C(=O)OCc2c1cc1n(c2=O)Cc2cc3c(N)cccc3nc2-1`: the growth inhibition (at 1.2 µM) was -8%; the growth inhibition (at 3.7 µM) was 1%; the growth inhibition (at 11.0 µM) was 8%; the growth inhibition (at 33.0 µM) is 43%; the growth inhibition (at 100.0 µM) was 80% (active).
